# Laboratory results published in PubChem BioAssay (NCI).
# This is part of a sample that, as a whole, favours compounds with a hit. Of some 79,000 tested, about 15% had one in any assay. Unmarked numbers belong to inactive results. Calls of active or inactive are those of the source. Rule as the data show it: active = growth inhibition above about 70%; inactive = the rest.
# Assay: NCI Yeast Anticancer Drug Screen. Data for the mgt1 strain (AID 153)
# Settings: S. cerevisiae mgt1 mutant growth inhibition, active compounds read high
# Experimental: Growth inhibition of yeast strains with defined genetic alterations is measured as a screen for potential anti-cancer activity. Selected strains with alterations in DNA damage repair or cell cycle control were exposed to compounds and growth inhibition was measured relative to vehicle treated controls. The strain used in this assay is mgt1
SMILES,growth inhibition (at 1.2 µM) [%],growth inhibition (at 3.7 µM),growth inhibition (at 11.0 µM),growth inhibition (at 33.0 µM),growth inhibition (at 100.0 µM)
CCCCOc1ccc2nc(C)cc(N=[N+]=[N-])c2c1,6,7%,12%,32%,90% (active)
O=c1c2ccccc2nc(-c2ccc(Cl)cc2)n1O,60,90% (active),94% (active),94% (active),93% (active)
CNC(=O)OCc1c2ccncc2c(C)c2c1[nH]c1ccccc12,2,21%,18%,34%,55%
CC(C)(Br)C(=O)/C=C/c1ccccc1,-2,-1%,4%,7%,15%
O=C(C#Cc1ccccc1)Nc1ccccc1,-5,-10%,-4%,58%,97% (active)
C[n+]1c(-c2ccc(/C=N/NC(=O)c3ccc(C(=O)N/N=C/c4ccc(-c5cn6ccccc6[n+]5C)cc4)cc3)cc2)cn2ccccc21,13,22%,42%,84% (active),71% (active)
O=C(C(Cl)=C(N1CCCCC1)N1CCCCC1)C(Cl)Cl,-3,-1%,-4%,-3%,2%
Cc1cccc(C)c1NC(=O)CCC(=O)C(C)C(=O)c1ccc(O)cc1 (stereo not given),-1,4%,-3%,-2%,-5%
